Experimental data: the supplement of paper PMC12350171
Counter-ions that a name gives are not always drawn.

Assays:
Conditions in all cases: 20 µM
[1] = test system: Salmonella enterica typhimurium; experiment: growth AUC normalised to DMSO control (fraction of control); higher = less growth inhibition, active = hit call of the paper
How it was run: (§1)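 Pathogens were passaged twice under anaerobic conditions, then inoculated into pre-reduced mGAM plates at a starting OD578 of 0.01, with compound at 20 μM and 1% DMSO, and sealed with breathable membranes. For Haemophilus parainfluenzae, the medium was supplemented with hemin and NAD. OD578 was read every hour for 24 h in three biological replicates. Growth-curve AUC was calculated by the trapezoidal rule up to the exponential-to-stationary transition and normalised to DMSO controls on the same plate.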

[2] = test system: Shigella flexneri; experiment: as above
How it was run: as §1

[3] = test system: Vibrio cholerae; experiment: as above
How it was run: as §1

[4] = test system: Yersinia pseudotuberculosis; experiment: as above
How it was run: as §1

[5] = test system: P. vulgatus RND KO; experiment: growth AUC normalised to DMSO control (median) (fraction of control); higher = less growth inhibition, active = hit call of the paper
How it was run: (§2)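 Area under the growth curve, calculated by the trapezoidal rule up to entry into stationary phase, was normalised to vehicle wells on the same plate. Strains had been passaged twice overnight without oxygen and then grown in mGAM in 96-well plates from OD578 0.01, each with an approved-drug library compound at 20 μM in 1% DMSO. OD578 was read hourly over 24 h in an anaerobic incubator, and the median of three biological replicates is given.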

[6] = test system: P. vulgatus WT; experiment: as above
How it was run: as §2

[7] = test system: S. enterica typhimurium WT; experiment: as above
How it was run: as §2

[8] = test system: S. enterica typhimurium tolC KO; experiment: as above
How it was run: as §2

Measured: growth AUC normalised to DMSO control
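For growth AUC normalised to DMSO control (median) in this document: active when median AUC fell below 0.1.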

Cn1c(=O)c2c(ncn2CC(=O)O)n(C)c1=O [Acefylline]
inactive: [1] 0.979 | [2] 0.987 | [3] 0.98 | [4] 0.987 | [5] 0.987 | [6] 0.996 | [7] 0.996 | [8] 1.01

C[C@H]1O[C@H](O[C@H]2[C@H](O)[C@@H](O)[C@@H](O[C@@H]([C@H](O)[C@@H](O)C=O)[C@H](O)CO)O[C@@H]2CO)[C@H](O)[C@@H](O)[C@@H]1N[C@H]1C=C(CO)[C@@H](O)[C@H](O)[C@H]1O [Acarbose]
inactive: [1] 1.04 | [2] 0.995 | [3] 0.999 | [4] 1.01 | [5] 1.01 | [6] 0.884 | [7] 1.03 | [8] 1

NC(=O)OCC(O)COc1ccc(Cl)cc1 (configuration not stated) [Chlorphensin carbamate]
inactive: [1] 1.01 | [2] 1.01 | [3] 1.03 | [4] 1.01 | [5] 0.992 | [6] 0.994 | [7] 1.02 | [8] 0.987

N[C@@H](Cc1cc(I)c(Oc2cc(I)c(O)c(I)c2)c(I)c1)C(=O)O [(L) Thyroxine]
inactive: [1] 1.01 | [2] 1.02 | [3] 1.03 | [4] 1.02 | [5] 0.994 | [6] 1.06 | [7] 1.02 | [8] 0.983

CO/N=C(\C(=O)N[C@@H]1C(=O)N2C(C(=O)O)=C(COC(C)=O)CS[C@H]12)c1csc(N)n1 [Cefotaxime sodium salt]
active: [1] 0.00568 | [2] 0.0409 | [3] 0.0691 | [4] 0.0555 | [5] 0.00835 | [6] 0.0141 | [7] 0.00974 | [8] 0.00366

CCN(CC)C(=O)/C(C#N)=C/c1cc(O)c(O)c([N+](=O)[O-])c1 [Entacapone]
inactive: [1] 1.02 | [2] 1.04 | [3] 1.07 | [4] 0.998 | [5] 0.987 | [6] 0.996 | [7] 0.997 | [8] 1

Cc1c(NC(=O)c2cccnc2)c(=O)n(-c2ccccc2)n1C [Nifenazone]
inactive: [1] 0.976 | [2] 1 | [3] 1.01 | [4] 1.01 | [5] 0.997 | [6] 1 | [7] 1.01 | [8] 0.996

O=C(NCC1CCCCN1)c1cc(OCC(F)(F)F)ccc1OCC(F)(F)F (configuration not stated) [Flecainide acetate]
inactive: [1] 0.995 | [2] 0.966 | [3] 0.988 | [4] 0.989 | [5] 1 | [6] 1.03 | [7] 1 | [8] 1

CN1CCOC(c2ccccc2)c2ccccc2C1 (configuration not stated) [Nefopam hydrochloride]
inactive: [1] 0.987 | [2] 0.993 | [3] 0.983 | [4] 1 | [5] 0.992 | [6] 0.982 | [7] 1 | [8] 0.988

CC(=O)[C@H]1CC[C@H]2[C@@H]3CC=C4C[C@@H](O)CC[C@]4(C)[C@H]3CC[C@]12C [Pregnenolone]
inactive: [1] 1 | [2] 0.985 | [3] 0.996 | [4] 1 | [5] 1.02 | [6] 1.02 | [7] 0.993 | [8] 0.954

CN(C)c1ccc(O)c2c1C[C@H]1C[C@H]3[C@H](N(C)C)C(=O)C(C(N)=O)=C(O)[C@@]3(O)C(=O)C1=C2O [Minocycline hydrochloride]
active: [1] 0.00774 | [2] 0.0229 | [3] 0.0305 | [4] 0.0367 | [5] 0.0156 | [6] 0.0185 | [7] 0.0116 | [8] 0.00184

COc1ccccc1OCC(O)CO (configuration not stated) [Guaifenesin]
inactive: [1] 0.998 | [2] 1.02 | [3] 1.01 | [4] 0.992 | [5] 0.984 | [6] 0.987 | [7] 0.995 | [8] 0.99

C=CCN1CCCC1CNC(=O)c1cc2nn[nH]c2cc1OC (configuration not stated) [Alizapride hydrochloride]
inactive: [1] 1 | [2] 1 | [3] 1.01 | [4] 0.996 | [5] 0.998 | [6] 1 | [7] 1.02 | [8] 1

N#Cc1ccc(C(c2ccc(C#N)cc2)n2cncn2)cc1 [Letrozole]
inactive: [1] 1.01 | [2] 1 | [3] 0.989 | [4] 0.999 | [5] 1.01 | [6] 1.01 | [7] 1.01 | [8] 1

CC(CN(C)C)C(C)(O)Cc1ccc(Cl)cc1 (configuration not stated) [Clobutinol hydrochloride]
inactive: [1] 0.999 | [2] 0.98 | [3] 0.987 | [4] 0.993 | [5] 0.999 | [6] 1.03 | [7] 1.01 | [8] 0.994

CO[C@H]1/C=C/O[C@@]2(C)Oc3c(C)c(O)c4c(O)c(c5c(nc6cc(C)ccn65)c4c3C2=O)NC(=O)/C(C)=C\C=C\[C@H](C)[C@H](O)[C@@H](C)[C@@H](O)[C@@H](C)[C@H](OC(C)=O)[C@@H]1C [Rifaximin]
active: [1] 0.477 | [2] 0.56 | [4] 0.0303 | [5] 0.0137 | [6] 0.00787 | [8] 0.0409
inactive: [3] 1.1 | [7] 0.217

Cc1ncc(CO)c(CO)c1O [Pyridoxine hydrochloride]
inactive: [1] 0.992 | [2] 1.01 | [3] 0.996 | [4] 1 | [5] 1.01 | [6] 1.01 | [7] 1.01 | [8] 0.992

C=CCSCC1Nc2cc(Cl)c(S(N)(=O)=O)cc2S(=O)(=O)N1 (configuration not stated) [Althiazide]
inactive: [1] 1.04 | [2] 1.08 | [3] 1.03 | [4] 0.985 | [5] 1.04 | [6] 1.08 | [7] 1.01 | [8] 1.01

CNS(=O)(=O)Cc1ccc2[nH]cc(CCN(C)C)c2c1 [Sumatriptan succinate]
inactive: [1] 0.996 | [2] 0.967 | [3] 0.988 | [4] 1 | [5] 1.03 | [6] 1.01 | [7] 1.01 | [8] 1

CC=C(C)C(=O)OC1C(OC(C)=O)C2(CO)C(O)CC3(C)C(=CCC4C5(C)CCC(OC6OC(C(=O)O)C(OC7OC(CO)C(O)C(O)C7O)C(O)C6OC6OC(CO)C(O)C(O)C6O)C(C)(CO)C5CCC43C)C2CC1(C)C (stereo not drawn) [Beta-Escin]
inactive: [1] 0.997 | [2] 1 | [3] 0.995 | [4] 0.999 | [5] 0.998 | [6] 0.981 | [7] 0.977 | [8] 1

CCC(NC(C)C)C(O)c1ccc(O)c(O)c1 (configuration not stated) [Isoetharine mesylate salt]
inactive: [1] 0.999 | [2] 1 | [3] 0.995 | [4] 1 | [5] 0.994 | [6] 1.01 | [7] 0.999 | [8] 0.994

N[C@@H](Cc1cc(I)c(Oc2ccc(O)c(I)c2)c(I)c1)C(=O)O [Liothyronine]
inactive: [1] 0.985 | [2] 0.951 | [3] 0.981 | [4] 0.976 | [5] 0.987 | [6] 0.984 | [7] 1.01 | [8] 1

Nc1cc(-c2ccncc2)c[nH]c1=O [Amrinone]
inactive: [1] 1.01 | [2] 1.06 | [3] 1.07 | [4] 1 | [5] 1.05 | [6] 1.06 | [7] 1 | [8] 1.02

O=C(NCCNCC(O)COc1ccc(O)cc1)N1CCOCC1 (configuration not stated) [Xamoterol hemifumarate]
inactive: [1] 0.969 | [2] 0.945 | [3] 0.98 | [4] 0.993 | [5] 0.991 | [6] 0.982 | [7] 1.01 | [8] 0.99

CN(C)CCC=C1c2ccccc2COc2ccccc21 [Doxepin hydrochloride]
inactive: [1] 1 | [2] 0.977 | [3] 0.899 | [4] 0.994 | [5] 0.976 | [6] 0.962 | [7] 0.997 | [8] 0.977

NS(=O)(=O)c1cc(C(=O)O)cc(N2CCCC2)c1Oc1ccccc1 [Piretanide]
inactive: [1] 1.03 | [2] 1.07 | [3] 1.08 | [4] 1.01 | [5] 1.06 | [6] 1.07 | [7] 1 | [8] 0.997

CC1Cc2ccccc2N1NC(=O)c1ccc(Cl)c(S(N)(=O)=O)c1 (configuration not stated) [Indapamide]
inactive: [1] 1 | [2] 0.985 | [3] 1.01 | [4] 0.992 | [5] 0.999 | [6] 1.02 | [7] 1 | [8] 0.988

C#C[C@]1(O)CC[C@H]2[C@@H]3CCC4=CC(=O)CC[C@@H]4[C@H]3CC[C@@]21CC [(D-) Norgestrel]
inactive: [1] 0.98 | [2] 0.938 | [3] 0.961 | [4] 0.979 | [5] 0.989 | [6] 0.974 | [7] 0.998 | [8] 1

c1ccc(CNc2ncnc3nc[nH]c23)cc1 [Aminopurine, 6-benzyl]
inactive: [1] 1 | [2] 1 | [3] 0.953 | [4] 1.01 | [5] 1 | [6] 0.985 | [7] 1 | [8] 0.995
